BAZ2B block: inhibitors of human BAZ2B bromodomain. Q9UIF8. hit rate 4.4% among 360,000. AlphaScreen BAZ2B-H3K14Ac peptide displacement. Potency, µM (top dose mostly 114 µM), for inactives: top-dose activity change, negative = inhibition, hits mostly inhibitors; note: % is set by controls: 0 for no effect and ±100 for the full control effect; nearly all actives have a fitted effect of over 60% in size
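AlphaScreen luminescence quantifies BAZ2B engagement of H3K14Ac peptide; the protein and biotinylated peptide are both at 50 nM final, buffer PBS pH 7.4 with 0.01% Tween-20, all steps at room temperature.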
HP1b chromo inh: inhibitors of HP1-beta chromodomain binding to methylated histone tails; AlphaScreen HP1-beta / biotin-H3K9me3 peptide binding; hit rate 0.56% among 390,000; P83916; Potency, µM (series often up to 114 µM), inactives show at the top dose activity change, negative = inhibition, usual class: inhibitors; note: nearly all actives have a fitted effect of over 70% in size
Target sequence (P83916 whole entry, looked up): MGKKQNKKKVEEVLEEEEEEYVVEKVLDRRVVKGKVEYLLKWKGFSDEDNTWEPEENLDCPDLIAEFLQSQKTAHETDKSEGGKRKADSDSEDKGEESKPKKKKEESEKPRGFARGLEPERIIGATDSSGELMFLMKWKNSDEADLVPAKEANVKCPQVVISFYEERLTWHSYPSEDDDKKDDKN
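Compound inhibition of the preformed complex between 50 nM HP1-beta and 50 nM biotinylated H3K9me3 peptide was read by AlphaScreen. Buffer was PBS pH 7.4 with 0.01% Tween-20. Incubations ran 30 min at room temperature, with 10 ug/mL donor/acceptor beads.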
G9a block: blocks human histone lysine methyltransferase G9a. Potency, µM (doses to about 102 µM), without a hit: at the highest dose activity, negative = inhibition, most hits filed as inhibitors. hit rate 8.8% among 350,000. AID 504332. G9a H3K9 monomethylation, AlphaScreen, 2 h. Q96KQ7; note: % is set by controls: 0 for no effect and ±100 for the full control effect; nearly all actives have a fitted effect of over 75% in size
Target sequence (Q96KQ7 913-1193 limits assumed): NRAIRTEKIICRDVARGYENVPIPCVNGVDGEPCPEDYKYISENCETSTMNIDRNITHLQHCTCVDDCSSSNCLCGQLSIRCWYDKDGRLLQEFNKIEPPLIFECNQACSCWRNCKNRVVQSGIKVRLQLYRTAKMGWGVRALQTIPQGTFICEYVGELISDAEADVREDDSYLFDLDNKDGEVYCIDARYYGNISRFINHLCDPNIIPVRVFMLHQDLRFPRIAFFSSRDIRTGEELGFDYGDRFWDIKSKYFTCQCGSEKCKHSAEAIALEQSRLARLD
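AlphaScreen detection with an anti-monomethyl H3K9 antibody quantified product after a 2 h room-temperature reaction containing 500 nM biotinylated H3K9 peptide, 20 µM SAM and 20 nM enzyme, which had been preincubated 15 min with compound.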
L3MBTL1 inh: inhibitors of human L3MBTL1 | Q9Y468 | AlphaScreen L3MBTL1–H3K9me1 peptide binding | Potency, µM (series often up to 57.1 µM), for inactives: top-dose activity, negative = inhibition, actives largely listed as inhibitors | hit rate 0.66% among 230,000 | AID 485360; note: % is set by controls: 0 for no effect and ±100 for the full control effect; nearly all actives have a fitted effect of over 60% in size
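AlphaScreen assay: L3MBTL1 (50 nM final) was preincubated 30 min at room temperature with biotinylated H3(1-15)K9me1 peptide (75 nM final), then 30 min with library compounds; streptavidin donor and nickel chelate acceptor beads (10 ug/mL final) added, 30 min dark.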
JMJD2A Tudor: JMJD2A Tudor domain (human) inhibition; O75164; AlphaScreen JMJD2A-Tudor / H3K4me3 peptide binding; Potency, µM (titrated, usually from 114 µM), for inactives: at the highest dose activity change, negative = inhibition, actives largely listed as inhibitors; hit rate 4.4% among 390,000; note: % is set by controls: 0 for no effect and ±100 for the full control effect; nearly all actives have a fitted effect of over 50% in size
An asterisk follows results filed as active; ? = inconclusive; . = no result given; [ ] = dose if it differs, or a comment. A selection: hits, their analogues and other compounds. The true share with any hit is near 11%. Calls come from the whole dose curve; as a rule, active = well fitted inhibition curve with a large enough effect; inconclusive = small, poorly fitted or top-dose-only effect; inactive = no such curve, though single readings can be large or run the other way. Potency is the fitted concentration of half-maximal effect.

SMILES | BAZ2B block | HP1b chromo inh | G9a block | L3MBTL1 inh | JMJD2A Tudor
Cc1ccc(-n2nc3ccc(N)cc3n2)c(C)c1 | ? | -1.9% | . | -8.1% | -24.3%
CC(C)CC(c1nnnn1C1CCCC1)N1CCN(C(=O)c2ccco2)CC1 (centres undefined) | 79.4µM* | 16.5% | -35.1%[59 µM] | . | 50.1µM*
O=C(CCN1C(=O)/C(=C/c2cccs2)SC1=S)Nc1ccc(O)cc1 | -2.8% | 14.4% | -8.4% | . | -1.4%
CCCOC(=O)c1ccc(NC(=O)Cc2csc(C)n2)cc1 | 19.9% | 84.3% | 17.5%[59 µM] | . | -5.0%
O=C1CC(Cc2ccccc2)C(=O)N1CCCn1ccnc1 (centres undefined) | 50.1µM* | . | ? | 3.9% | .
COC(=O)C1=COC(OC2OC(CO)C(O)C(O)C2O)C2C1C=CC2(O)CO (centres undefined) | 28.2µM* | 20µM* | 0.6%[12.7 µM] | . | 35.5µM*
CCCCN=Cc1c(C)[nH]n(-c2ccccc2)c1=S | ? | ? | 4.47µM* | -19.4% | ?
CCc1nc2ccccc2c(C(=O)OCC(=O)N(C)Cc2ccccc2)c1C | . | 69.1% | . | 8.0% | 5.0%
COc1ccccc1Nc1ccc(N)cc1 | 28.2µM* | ? | 12.6µM* | ? | 50.1µM*
CN(CCNC(=O)c1cc2c(=O)n(C)c3ccccc3c2n1C)Cc1ccccc1 | -35.3% | 28.1% | 50.1µM* | . | -26.1%
COc1ccc(-n2c(=O)cnc3cnc(N4CCOCC4)nc32)cc1 | . | . | -6.5%[0.501 µM] | . | .
Cc1cccc2sc(N(CCCN(C)C)C(=O)c3ccc4ncsc4c3)nc12 | -36.8% | -5.3%[57 µM] | 31.6µM* | . | ?
C/C(=N\O)C(=O)NCCN(C)C | -9.5% | -2.9% | ? | -0.7% | 7.94µM*
Cc1ccc(-n2ncc(C(=O)NCc3ccccc3)c2C2CCN(C(=O)OC(C)(C)C)CC2)cc1 | 3.1%[57.1 µM] | 12.4% | ? | . | -21.7%
COc1ccc(S(=O)(=O)N2CN(Cc3ccco3)c3nc4ccccc4nc32)cc1 | ? | 0.9% | ? | . | ?
COc1cccc(-c2cncnc2N(C)Cc2ccco2)c1 | . | . | -44.2%[0.501 µM] | . | .
CC1=NN(c2ccccc2)C(=O)C1C(=O)C(=O)Nc1ccc(F)cc1 (centres undefined) | ? | 26.7% | 35.5µM* | . | -22.1%
CN(C)c1ccc(N=Nc2cccc3ccoc23)cc1 | 5.62µM* | 17.8µM* | 6.31µM* | 10µM* | 25.1µM*
NC(=O)CCC1NC(=O)C(Cc2ccccc2)NC(=O)C(Cc2ccc(O)cc2)NC(=O)CCSSCC(C(=O)N2CCCC2C(=O)NC(CCCN=C(N)N)C(=O)NCC(N)=O)NC(=O)C(CC(N)=O)NC1=O (centres undefined) | . | . | -3.2%[12.7 µM] | . | .
N#CCCNC(=O)CCN1CCOCC1 | -4.4% | 24.4% | 28.2µM* | 1.8% | ?
Cc1ccc2sc(N(CCCN(C)C)C(=O)c3ccc(S(=O)(=O)N4CCOCC4)cc3)nc2c1C | -7.3% | 7.6% | 50.1µM* | -2.9% | -29.7%
Cc1cccc2sc(N(CCCN(C)C)C(=O)c3nc4ccccc4s3)nc12 | -5.9% | 0.0% | 10µM* | -5.1% | -13.9%
CCOC(=O)C1CCN(C(=O)COC(=O)c2ccc3[nH]c4c(c3c2)CCCC4)CC1 | ? | -24.3% | 5.5%[2.33 µM] | -18.4% | ?
O=S(=O)(Nc1ccc(N2CCCCC2)cc1)c1ccc(F)c(F)c1 | 31.6µM* | -37.1% | 12.6µM* | -14.0% | ?
O=C1NC2c3c(Cl)sc(Cl)c3C(=O)C2O1 (centres undefined) | . | -23.8% | . | . | 56.2µM*
SMILES | BAZ2B block | HP1b chromo inh | G9a block | L3MBTL1 inh | JMJD2A Tudor
C/C(=N\NC(=O)Cc1csc(N2CCOCC2)n1)c1ccccc1 | 1.6% | 18.3% | 13.0% | . | 5.3%
COc1ccc(NC(=O)CN2CCc3ccccc3C2)cc1 | . | ? | . | . | 22.4µM*
Cc1ccc(CNC(=O)c2cc3c(=O)n(C)c4ccccc4c3n2C)cc1 | -3.5% | 8.8% | 6.0% | . | -18.6%
COc1ccc(C(=O)c2c(C(F)(F)F)oc3c2C(=O)c2ccccc2C3=O)cc1 | 7.94µM* | ? | 7.94µM* | . | ?
Cn1cc(-c2nc3cncnc3n(Cc3ccccc3Cl)c2=O)c2ccccc21 | . | . | 48.5%[0.501 µM] | . | .
COc1cccc2cc(C(=O)C3=C(O)C(=O)N(CCN4CCOCC4)C3c3ccc(Cl)cc3)oc12 (centres undefined) | -14.7% | 14.2% | . | -0.5% | -24.9%
CN(C(=O)N1CCN(c2ccccn2)CC1)c1ccccc1 | -5.4% | 22.0% | -31.7%[59 µM] | -1.3% | -6.3%
COc1ccc(Nc2oc(COc3ccccc3OC)nc2C#N)cc1 | ? | -3.9% | ? | -16.8% | ?
COc1ccc(C(=O)/C=C/c2ccc(N(C)C)cc2)c(OC)c1 | -10.5% | 43.1% | -1.2% | 42.9% | -4.7%
CC(C)(C)c1ccc(C(=O)NNc2ncnc3c2cnn3-c2ccc(Cl)cc2)cc1 | -1.8% | 47.1% | 9.3%[59 µM] | . | -17.4%
Cc1cccc(C(=O)Nc2nnc(-c3cccnc3)o2)c1 | 50.1µM* | 17.3% | 35.7% | . | ?
O=C(Cc1cccs1)N(c1ccc(Br)cc1)C1C=CS(=O)(=O)C1 (centres undefined) | -15.9% | -4.9% | 3.5% | 6.5% | 20µM*
CCn1c2c(c(=O)n3ncc(C(=O)N4CCN(c5ccc(Cl)cc5)CC4)c13)CN(Cc1ccc(OC)cc1)CC2 | -31.7% | 8.2%[57 µM] | -6.3%[59 µM] | . | -28.4%
C=CCN1C(=O)N/C(=C/c2ccc(N3CCOCC3)o2)C1=O | 1.4% | . | 31.6µM* | 0.8% | .
O=C(NCc1ccccn1)c1cc(-c2ccc(-c3ccccc3)cc2)nc2ccccc12 | ? | 7.8% | 3.16µM* | -18.7% | ?
O=C(Nc1ccccc1F)Nc1cc(S(=O)(=O)N2CCOCC2)ccc1N1CCCC1 | . | 11.7% | ? | . | -18.2%
N#CC1=C(N)N2C(=C(C#N)C1c1ccccc1)Sc1ccccc12 (centres undefined) | -0.7% | . | ? | . | .
C=CCOc1ccc(C(=O)c2ccccc2)c(OCC(=O)NC2(C#N)CCCC2)c1 | -1.1% | 39.9% | -0.7% | . | -12.3%
CSc1ccc(/C=N/N2CCN(c3ccccc3)CC2)cc1 | -13.2% | 23.5% | -28.1% | 1.0% | -5.8%
Cc1noc(C)c1CSCC(=O)Nc1cc(Cl)ccc1N1CCCCC1 | -3.6% | 58.1% | 6.7% | 7.1% | 7.6%
O=S(=O)(c1ccc2c(c1)OCCO2)N1CCN(S(=O)(=O)c2cccs2)CC1 | . | . | . | . | -14.4%
Cc1ccc2c(=O)cc(C(=O)Nc3sc4c(c3C(=O)NCC3CCCO3)CCCC4)oc2c1C (centres undefined) | 1.5% | 17.7% | -5.5%[59 µM] | . | -22.9%
Cc1ccc(N2C(S)=C(C#N)C(=O)NC2c2ccco2)cc1 (centres undefined) | -17.1% | 20.1% | 28.2µM* | 17.9% | -21.1%
Cc1cccc(NC(=S)NC(=O)/C=C/c2ccco2)n1 | ? | -9.9% | -8.7%[12.7 µM] | . | ?
CCOc1ccc(N2C(=O)CC(Sc3ccccc3C(=O)O)C2=O)c([N+](=O)[O-])c1 (centres undefined) | 63.1µM* | 1.8% | 1.41µM* | -1.8% | ?
Cc1cc(Cl)c2ccc3ccccc3c2n1 | 57.8% | 27.2% | 25.1µM* | 37.0% | 20.8%
Cc1nnc(Nc2ccc(C(=O)O)cc2)[nH]c1=O | -4.0% | 14.5% | 2.7% | 9.6% | 0.0%
O=C(O)c1c(C(=O)O)c(-c2ccc(Cl)c(Cl)c2)n2c1CSC2 | -36.6% | 2.4% | 44.7µM* | . | -22.4%

Compound activity as filed in PubChem BioAssay.
